Assay results taken from the supplement of paper PMC12645437, “Orthogonal IMiD-Degron Pairs Induce Selective Protein Degradation in Cells” (ACS Chemical Biology, 2025).
The full ranking holds about 8,300 sequences; the median of “log2 fold change of degron read counts, EGFP-low vs EGFP+ sorted cells (limma voom), compound-induced degradation” is about -1.1, and the highest 2% start at about 3.2. Many of the other results were omitted from the sample, so the highest values are more common in it than they were.

T1: CRBN, Q96SW2
T1 chain: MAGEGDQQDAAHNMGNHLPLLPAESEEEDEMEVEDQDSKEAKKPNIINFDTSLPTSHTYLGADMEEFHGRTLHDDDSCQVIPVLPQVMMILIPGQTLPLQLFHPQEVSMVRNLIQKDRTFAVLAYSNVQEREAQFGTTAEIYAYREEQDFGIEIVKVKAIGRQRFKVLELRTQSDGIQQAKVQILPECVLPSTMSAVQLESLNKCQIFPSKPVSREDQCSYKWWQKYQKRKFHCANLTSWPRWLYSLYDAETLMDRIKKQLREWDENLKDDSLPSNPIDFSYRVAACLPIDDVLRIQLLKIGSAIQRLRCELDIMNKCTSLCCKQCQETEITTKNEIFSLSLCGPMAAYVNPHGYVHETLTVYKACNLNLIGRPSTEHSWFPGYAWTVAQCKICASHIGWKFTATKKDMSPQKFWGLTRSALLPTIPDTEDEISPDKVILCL

B1: 46F_47G_49P_50I_52G_53H_54W_55F_67L_, Q9UKT9 (peptide)
chain: FGCPICGHWFTQKGNLLRHIKL
B2: 46F_47N_49E_50V_52G_53A_54N_55F_67L_, Q9UKT9 (peptide)
chain: FNCEVCGANFTQKGNLLRHIKL
B3: 46F_47F_49E_50V_52G_53A_54N_55F_67L_, Q9UKT9 (peptide)
chain: FFCEVCGANFTQKGNLLRHIKL
B4: 46F_47H_49E_50V_52G_53A_54N_55F_67L_, Q9UKT9 (peptide)
chain: FHCEVCGANFTQKGNLLRHIKL
B5: 46F_47I_49E_50V_52G_53A_54N_55F_67L_, Q9UKT9 (peptide)
chain: FICEVCGANFTQKGNLLRHIKL
B6: 46F_47Q_49E_50V_52G_53A_54N_55F_67L_, Q9UKT9 (peptide)
chain: FQCEVCGANFTQKGNLLRHIKL
B7: 46F_47Y_49E_50V_52G_53A_54N_55F_67L_, Q9UKT9 (peptide)
chain: FYCEVCGANFTQKGNLLRHIKL
B8: 46F_47V_49E_50V_52G_53A_54N_55F_67L_, Q9UKT9 (peptide)
chain: FVCEVCGANFTQKGNLLRHIKL
B9: 46F_47E_49E_50V_52G_53A_54N_55F_67L_, Q9UKT9 (peptide)
chain: FECEVCGANFTQKGNLLRHIKL
B10: 46F_47W_49E_50V_52G_53A_54N_55F_67L_, Q9UKT9 (peptide)
chain: FWCEVCGANFTQKGNLLRHIKL
B11: 46F_47M_49E_50V_52G_53A_54N_55F_67L_, Q9UKT9 (peptide)
chain: FMCEVCGANFTQKGNLLRHIKL
B12: 46F_47T_49E_50V_52G_53A_54N_55F_67L_, Q9UKT9 (peptide)
chain: FTCEVCGANFTQKGNLLRHIKL
B13: 46F_47L_49E_50V_52G_53A_54N_55F_67L_, Q9UKT9 (peptide)
chain: FLCEVCGANFTQKGNLLRHIKL
B14: 46F_47H_49N_50I_52G_53A_54H_55F_67L_, Q9UKT9 (peptide)
chain: FHCNICGAHFTQKGNLLRHIKL
B15: 46F_47G_49P_50I_52G_53H_54Q_55F_67L_, Q9UKT9 (peptide)
chain: FGCPICGHQFTQKGNLLRHIKL
B16: 46F_47V_49E_50V_52G_53A_54W_55F_67L_, Q9UKT9 (peptide)
chain: FVCEVCGAWFTQKGNLLRHIKL
B17: 46F_47L_49D_50Q_52G_53A_54M_55F_67L_, Q9UKT9 (peptide)
chain: FLCDQCGAMFTQKGNLLRHIKL
B18: 46F_47I_49N_50Q_52G_53R_54A_55F_67L_, Q9UKT9 (peptide)
chain: FICNQCGRAFTQKGNLLRHIKL

Biological target: T1, CRBN, Q96SW2
Assay: log2 fold change of degron read counts, EGFP-low vs EGFP+ sorted cells (limma voom), compound-induced degradation; higher = more compound-induced degradation of the degron-EGFP fusion; degrons are variants of IKZF1/3 zinc finger 2; compound dose not given here
Conditions: Jurkat, 18 h
[1] = compound: compound 19 (5-tert-butyl-thalidomide)
[2] = compound: compound 22 (5-morpholino-thalidomide)
[3] = compound: compound 33 (diphenyl IMiD analogue)
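Also: pooled lentiviral library of zinc finger degron-EGFP fusions in mCherry-positive Jurkat cells, FACS-sorted after compound exposure, with degron abundance counted by next-generation sequencing.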

Sequence	log2 fold change of degron read counts [1]	log2 fold change of degron read counts [2]	log2 fold change of degron read counts [3]	log2 fold change of degron read counts (compound: thalidomide)
B1	-1.35	-2.19	-1.6	-1.77
B2	2.09	0.096	-0.251	-0.321
B3	2.83	3.44	1.84	1.47
B4	0.846	0.806	-0.028	-0.545
B5	-0.804	2.54	2.03	2.44
B6	0.104	1.29	1.34	3.56
B7	3.26	3.88	2.56	1.5
B8	-0.0108	2.6	2.09	2.74
B9	-0.492	-1.03	2.04	2.31
B10	3.33	3.86	2.16	1.61
B11	-0.728	0.197	2.72	1.11
B12	-0.297	1.72	1.21	2.03
B13	-0.0798	-0.418	0.939	1.25
B14	0.23	-0.286	-0.308	-1.49
B15	-1.23	-2.85	-2.17	-2.38
B16	-1.7	-0.89	0.622	0.0931
B17	-3.11	-2.68	-1.79	-2.7
B18	-2.99	-3.18	-3.02	-2.57
